This is part of a sample that, as a whole, favours compounds with a hit. Of some 79,000 tested, about 15% had one in any assay. The source made the active and inactive calls. Rule as the data show it: active = growth inhibition above about 70%; inactive = the rest.
Assays:
[1] = NCI Yeast Anticancer Drug Screen. Data for the rad50 strain (AID 155);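 also: 0% = growth of vehicle-only cultures of the same strain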; conditions: S. cerevisiae rad50 strain growth inhibition; at 50.0 µM; active compounds read high
Procedure, shortened: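 DNA repair mutant yeast, compound exposure, growth read-out; inhibition is taken relative to vehicle.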

[2] = NCI Yeast Anticancer Drug Screen. Data for the mec2-1 strain (AID 157); conditions: S. cerevisiae mec2-1 strain, at 50.0 µM, active compounds read high
Procedure, shortened: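 Each compound was tested on mec2-1 yeast, a strain altered in DNA damage repair or cell cycle control. Growth inhibition is reported relative to vehicle.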

[3] = NCI Yeast Anticancer Drug Screen. Data for the sgs1 mgt1 strain (AID 161);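 also: 0% = growth of cultures given vehicle only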; conditions: S. cerevisiae sgs1 mgt1 strain, at 50.0 µM, active compounds read high
Procedure, shortened: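 Genetically altered yeast, compound exposure, growth inhibition relative to vehicle.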

[4] = NCI Yeast Anticancer Drug Screen. Data for the cln2 rad14 strain (AID 165);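 also: 0% = growth equal to vehicle treated cultures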; conditions: S. cerevisiae cln2 rad14 strain, at 50.0 µM, active compounds read high
Procedure, shortened: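 Test compounds were added to cln2 rad14 yeast cultures; inhibition of growth was then determined by comparison with vehicle treatment.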

[5] = NCI Yeast Anticancer Drug Screen. Data for the bub3 strain (AID 167); conditions: S. cerevisiae bub3 mutant strain, at 50.0 µM, active compounds read high
Procedure, shortened: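 In this screen, a yeast mutant lacking normal mitotic checkpoint function is challenged with compound. Relative growth versus vehicle gives the inhibition value.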

[6] = NCI Yeast Anticancer Drug Screen. Data for the mlh1 rad18 strain (AID 175); conditions: S. cerevisiae mlh1 rad18 strain growth inhibition; at 50.0 µM; active compounds read high
Procedure, shortened: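 Inhibition values reflect reduced growth of mutant yeast versus vehicle-treated controls following compound exposure; the mutations affect DNA damage repair.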

Measured: growth inhibition

CN=C(N)SCCSC(N)=NC
inactive: [1] -12.3% | [2] -18.2% | [3] 0.25% | [4] -13.5% | [5] 11.5% | [6] -5.15%

C(/Cc1ccc2c(c1)OCO2)=N\NC1=NCCN1
inactive: [1] -8.5% | [2] -0.55% | [3] 1.55% | [4] -19.4% | [5] 5.2% | [6] 18.1%

O=c1nc(-c2ccccc2)scc1-c1ccccc1
inactive: [1] -1% | [2] -10.6% | [3] 3.4% | [4] 19.1% | [5] 10% | [6] -10.1%

O=C(O)/C(=C\c1cccc(O)c1)c1ccccc1
inactive: [1] -19.4% | [2] -30.4% | [3] -16.4% | [4] -6.65% | [5] -3.2% | [6] -6%

Oc1ccc(C2CCCC2)cc1
inactive: [1] -9.15% | [2] -30.1% | [3] -22.1% | [4] -14.7% | [5] -12.7% | [6] -17.4%

CCOC(=O)c1c(N)sc2c1C(C(=O)OCC)CC2 (configuration not stated)
inactive: [1] -8.95% | [2] 7.1% | [3] -8.05% | [4] -0.8% | [5] 14.8% | [6] 19.9%

CC(=O)Nc1ccc(/C=N/NC(=O)COCC(=O)N/N=C/c2ccc(NC(C)=O)cc2)cc1
active: [4] 86.3%
inactive: [1] 7.8% | [2] 11.1% | [3] 0.15% | [5] -3.2% | [6] -9.65%

Clc1ccc(CSc2cnnc(SCc3ccc(Cl)cc3Cl)c2SCc2ccc(Cl)cc2Cl)c(Cl)c1
inactive: [1] 5.9% | [2] 5.9% | [3] 8.05% | [4] 2.25% | [5] -5.15% | [6] -6.6%

O=C1N=C(c2ccccc2)C(c2ccccc2)N1 (configuration not stated)
inactive: [1] -9.3% | [2] 23.1% | [3] 12.9% | [4] -3.85% | [5] -0.4% | [6] 8.65%

CC(C)c1cccc(C(C)C)c1NC(=O)Nc1cccc(C(F)(F)F)c1
inactive: [1] -5.4% | [2] -11.1% | [3] 1.45% | [4] 8.3% | [5] 10.2% | [6] 3.85%

SC1(S)CCCN(Cc2ccccc2)C1
inactive: [1] 8.55% | [2] 19.2% | [3] 42.8% | [4] 35.6% | [5] 44% | [6] 37.8%

c1ccc(-c2cc(-c3ccccc3)nc(-c3ccncc3)c2)cc1
inactive: [1] -16.1% | [2] -35.3% | [3] 2.9% | [4] 13.8% | [5] 1.55% | [6] -63.7%

O=C1C=CC(=O)c2c(Cl)ccc(O)c21
inactive: [1] -16.9% | [2] -30.6% | [3] -20.4% | [4] 10.1% | [5] -20.2% | [6] -8.7%

N#CC(C#N)=C1c2ccccc2Sc2ccccc21
inactive: [1] -18.6% | [2] -0.35% | [3] -2.05% | [4] -21.3% | [5] -11.5% | [6] -22.2%

Cc1ccc(C)c(NC(=O)CCC(=O)C(C#N)c2nc3ccccc3s2)c1 (configuration not stated)
inactive: [1] 25.9% | [2] -3.3% | [3] -5.15% | [4] 17.6% | [5] 3.7% | [6] -5.7%

CCCCCCCCCCCCCCCCCCCCCCOC(=O)CCC(=O)OCCCCCCCCCCCCCCCCCCCCCC
inactive: [1] 17.2% | [2] -44.3% | [3] 17.4% | [4] -0.95% | [5] -10.8% | [6] 5.75%

COc1ccc(CN(C)C)c(C(O)c2ccccc2)c1 (configuration not stated)
inactive: [1] 9.2% | [2] -1.75% | [3] 0.7% | [4] 7.6% | [5] 9.5% | [6] 13.2%

Cc1cccnc1NC=O
inactive: [1] -10.7% | [2] -12.2% | [3] -4.8% | [4] -17.6% | [5] -24.7% | [6] -9.7%

CCCC(O)(c1ccccc1)c1ccccc1
inactive: [1] 5.4% | [2] 2.95% | [3] -2.95% | [4] -6.4% | [5] -4.5% | [6] 4.5%

CCCCCC(=O)Cc1cc(OC)cc2c1C(=O)Oc1cc(O)c(C(=O)O)c(CC(=O)CCCCC)c1O2
active: [1] 83% | [2] 86.5% | [3] 85.8% | [4] 79.4% | [5] 80.1% | [6] 78.1%

COc1ccc2c(c1)CCC1C2CCC2(C)C(=O)C(n3cnc4c(SC)ncnc43)CC12 (configuration not stated)
inactive: [1] 42.3% | [2] 19.6% | [3] 58.4% | [4] 29.1% | [5] 25.2% | [6] 46.9%

N#CC(C(=O)CCC(=O)C(C#N)c1c(Cl)cccc1Cl)c1c(Cl)cccc1Cl (configuration not stated)
inactive: [1] -18.3% | [2] 7.3% | [3] -12.5% | [4] -41.5% | [5] 6.55% | [6] -11.1%

CC(C(OC(=O)C1c2ccccc2-c2ccccc21)c1ccccc1)N(C)C (configuration not stated)
active: [1] 99.5% | [2] 75.8% | [3] 99.5% | [4] 91.4% | [5] 99.4% | [6] 99.2%

CSc1ccc(NC(=S)SCc2ccc3c(c2)OCO3)cc1Cl
active: [1] 95.7% | [2] 98.6% | [3] 98% | [4] 84.3% | [5] 97.5% | [6] 97.2%

CC1NC(=O)OC1C(C)(C)C (configuration not stated)
inactive: [1] 6.95% | [2] -2.8% | [3] -0.75% | [4] -19.1% | [5] -5.4% | [6] -4.55%

c1cnn([B-]2(n3cccn3)n3ccc[n+]3[B-](n3cccn3)(n3cccn3)n3ccc[n+]32)c1
inactive: [1] 0.85% | [2] -11.6% | [3] 9.2% | [4] -8.85% | [5] 14.1% | [6] -4.05%

Cc1cc(C)c(NC(=O)NC2CCCCC2)cc1C
inactive: [1] 3.95% | [2] -9.3% | [3] 4.15% | [4] -1.6% | [5] 10.2% | [6] 34.9%

CC1CCC(NC(=O)NCCCl)c2ccccc21 (configuration not stated)
inactive: [1] -7.05% | [2] -1.3% | [3] -1.8% | [4] -23.8% | [5] -14.2% | [6] -6.65%

CCOC(=O)Nc1nc2cc(C(=O)OC)n(C)c2s1
inactive: [1] 19.4% | [2] 23.6% | [3] 25.7% | [4] 11.1% | [5] 7.4% | [6] 18.9%

CCCC(=O)C(N)Cc1ccccc1 (configuration not stated)
inactive: [1] -3.8% | [2] -6.1% | [3] -6% | [4] 12.3% | [5] 12.2% | [6] -6.3%

Cc1cc(S(=O)(=O)Nc2n[nH]c(Nc3ccccc3)n2)c(SCC(=O)O)cc1Cl
inactive: [1] 11.3% | [2] 52.8% | [3] 51.2% | [4] -0.25% | [5] -4.2% | [6] 23.1%

CC(=O)OCCOC(=O)Nc1cccc2ccccc12
inactive: [1] -9.85% | [2] -7.9% | [3] -1.3% | [4] 30.9% | [5] 2.65% | [6] -0.6%

CC(=O)N1c2cc(N=NN(C)C)ccc2NC(=O)CC1C (configuration not stated)
inactive: [1] 20% | [2] -3.05% | [3] 9.5% | [4] 0.65% | [5] 4.2% | [6] 34.3%

Cc1c(C(=O)NNc2ccccc2)n2c(=S)[nH]nc2c2ccccc12
inactive: [1] 33.2% | [2] 10.1% | [3] -7.85% | [4] 8.6% | [5] -14.8% | [6] 45.8%

CC(Br)CCc1ccccc1Br (configuration not stated)
inactive: [1] 3.95% | [2] -8.9% | [3] -2.95% | [4] -39.5% | [5] 19.9% | [6] 10.7%

O=C1OC(c2cccc(Cl)c2)=N/C1=C\c1ccc(Cl)cc1
inactive: [1] 20.4% | [2] 16.6% | [3] 16.6% | [4] 11.2% | [5] 7.5% | [6] 0.6%

CO/C=C/CCCO
inactive: [1] -14.8% | [2] -16.5% | [3] -14.8% | [4] 7.55% | [5] -3.55% | [6] -9.7%

NCCS/C=C/C(=O)Oc1ccc(Br)cc1
inactive: [1] 35.5% | [2] 0.85% | [3] 12.1% | [4] -1.3% | [5] -9.9% | [6] 53.9%

Cc1nc(N)[nH]c(=O)c1CCCN=Cc1ccc([N+](=O)[O-])cc1
inactive: [1] 4.3% | [2] 6% | [3] 14.4% | [4] 7.7% | [5] 31.6% | [6] 29.9%

O=C(CCCN1CC=C(n2c(=O)[nH]c3ccccc32)CC1)c1cccs1
inactive: [1] 50.6% | [2] 29.2% | [3] 32.4% | [4] 19.9% | [5] 33.1% | [6] 42.8%

O=C(CCSc1ncnc2nc[nH]c12)c1ccccc1
inactive: [1] -24.8% | [2] 20.4% | [3] -3.05% | [4] -36.2% | [5] 4.3% | [6] 12.1%

CCCCOc1c(Cl)cc(Cl)cc1-c1ccccc1
inactive: [1] 14.7% | [2] 9.6% | [3] 2.55% | [4] -18.2% | [5] 18.5% | [6] 2.25%
